Results on eight compounds are retold here after ChEMBL document CHEMBL3988442, “University of Dundee, Small-Polar-MMV Screening Library” (2021).

Set-up in all cases: scale not given: direction of the effect not stated beside the values
Experiment [1] addresses Protein translocase subunit SecA (Escherichia coli (strain K12)) (UniProt P10408). As to the kind of experiment: Assay to Identify E. coli SecA ATPase Inhibitors. The experiment is classed as functional. As to conditions: 30 µM.
In experiment [2] the target is T1, Ubiquitin-activating enzyme e1, putative (Leishmania donovani (strain BPK282A1)) (UniProt E9BSI1).
T1 sequence (whole entry): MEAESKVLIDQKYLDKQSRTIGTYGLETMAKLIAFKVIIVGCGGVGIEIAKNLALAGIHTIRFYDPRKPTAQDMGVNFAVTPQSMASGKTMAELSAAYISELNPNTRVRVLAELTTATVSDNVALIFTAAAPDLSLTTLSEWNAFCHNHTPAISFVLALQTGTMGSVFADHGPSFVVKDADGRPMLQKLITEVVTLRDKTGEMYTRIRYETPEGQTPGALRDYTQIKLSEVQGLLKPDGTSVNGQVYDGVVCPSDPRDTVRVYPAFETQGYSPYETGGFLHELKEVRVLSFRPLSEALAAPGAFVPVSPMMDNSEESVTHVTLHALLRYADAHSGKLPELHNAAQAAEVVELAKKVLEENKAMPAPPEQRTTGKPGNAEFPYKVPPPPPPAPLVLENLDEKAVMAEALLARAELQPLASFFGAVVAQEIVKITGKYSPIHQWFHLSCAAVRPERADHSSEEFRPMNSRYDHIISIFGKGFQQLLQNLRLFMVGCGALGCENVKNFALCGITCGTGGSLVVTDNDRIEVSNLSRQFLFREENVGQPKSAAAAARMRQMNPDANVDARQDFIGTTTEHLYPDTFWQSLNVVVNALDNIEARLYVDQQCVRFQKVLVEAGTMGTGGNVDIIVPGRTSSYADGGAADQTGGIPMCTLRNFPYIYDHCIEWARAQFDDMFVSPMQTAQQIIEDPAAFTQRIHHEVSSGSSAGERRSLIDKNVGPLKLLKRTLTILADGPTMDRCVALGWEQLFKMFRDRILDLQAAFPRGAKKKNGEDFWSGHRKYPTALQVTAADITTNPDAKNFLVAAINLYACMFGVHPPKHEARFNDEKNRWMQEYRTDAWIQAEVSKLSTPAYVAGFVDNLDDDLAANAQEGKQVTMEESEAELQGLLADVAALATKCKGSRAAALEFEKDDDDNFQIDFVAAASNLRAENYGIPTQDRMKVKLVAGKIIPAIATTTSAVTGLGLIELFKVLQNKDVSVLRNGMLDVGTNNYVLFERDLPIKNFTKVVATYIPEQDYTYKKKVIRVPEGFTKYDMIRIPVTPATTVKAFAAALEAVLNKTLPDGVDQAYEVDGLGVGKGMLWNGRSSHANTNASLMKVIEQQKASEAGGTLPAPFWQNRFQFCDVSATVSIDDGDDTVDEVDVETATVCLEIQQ
The experiment can be described thus: Leishmania donovani Ubiquitin Activating Enzyme (LdE1). Type of experiment: functional. As to conditions: 30 µM.

For experiment [3], the target named is AMP-activated protein kinase, AMPK (Homo sapiens) (UniProt P54646+O43741+P54619+Q9UGJ0+Q9Y478+Q13131+Q9UGI9). As to the kind of experiment: AMP-dependent Kinase enzyme assay. An in vitro enzyme assay that detects ADP turnover that is directly proportional to AMPK activity. This uses naive AMPK that is activated during the assay with MK-8722. The experiment is classed as functional. As to conditions: 30 µM.

The target in experiment [4] is Sialic acid-binding Ig-like lectin 9 (Homo sapiens) (UniProt Q9Y336). As to the kind of experiment: Hs-Siglec9 ALPHAscreen SOP 20170721. As to conditions: 10 µM. A general note: Alpha assays give light when donor and acceptor beads are brought close together.
The test system of another experiment is Trypanosoma cruzi. As to the kind of experiment: Trypanosoma cruzi phosphomannomutase and mannose-1-phosphate guanylyltransferase assay. As to conditions: 10 µM. Type of experiment: functional.
In experiment [5] the target is T2, Arginase-2, mitochondrial (Homo sapiens) (UniProt P78540).
T2 sequence (whole entry): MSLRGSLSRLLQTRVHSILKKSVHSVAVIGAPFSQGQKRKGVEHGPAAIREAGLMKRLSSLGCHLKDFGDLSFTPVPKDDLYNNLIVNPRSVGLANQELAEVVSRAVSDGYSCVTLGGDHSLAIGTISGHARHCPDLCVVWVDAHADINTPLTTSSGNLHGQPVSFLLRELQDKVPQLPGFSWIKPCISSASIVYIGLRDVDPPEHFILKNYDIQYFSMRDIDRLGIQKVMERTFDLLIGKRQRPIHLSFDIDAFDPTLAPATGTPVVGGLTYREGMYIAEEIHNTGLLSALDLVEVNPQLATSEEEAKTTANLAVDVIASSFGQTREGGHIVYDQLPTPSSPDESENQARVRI
As to the kind of experiment: in vitro enzyme assay to detect the production of urea directly proportional to the activity of Arginase II. Also: in the data most compounds retested in dose-response had high values. Type of experiment: functional. Particulars: 33.3 µM.

Experiment [6] deals with T3, Proteasome subunit beta (Trypanosoma cruzi) (UniProt O96673).
T3 sequence (whole entry): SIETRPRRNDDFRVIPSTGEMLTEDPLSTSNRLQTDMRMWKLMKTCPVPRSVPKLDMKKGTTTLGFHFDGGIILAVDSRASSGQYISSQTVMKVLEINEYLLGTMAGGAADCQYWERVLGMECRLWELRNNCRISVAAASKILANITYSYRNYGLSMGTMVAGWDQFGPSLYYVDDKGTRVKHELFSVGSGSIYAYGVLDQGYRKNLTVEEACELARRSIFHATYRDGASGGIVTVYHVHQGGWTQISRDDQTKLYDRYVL
As to the kind of experiment: Trypanosoma cruzi proteasome chymotrypsin-like activity (TcProtChymo) assay. Also: in the data most compounds retested in dose-response had high values. Type of experiment: functional. Particulars: 9.37 µM.

For the next experiment, the species on record is Homo sapiens. The experiment can be described thus: To identify inhibition of the IFN signalling (Jak-Stat) pathway via expression of an eGFP reporter gene under the control of an IFN-stimulated response element (ISRE) containing MxA promoter. The experiment is classed as functional. Particulars: 30 µM. (Reporter assays use an easily measured gene product as a stand-in for the process of interest.)

Experiment [7] deals with T4, Tyrosyl-tRNA synthetase, putative (Trypanosoma cruzi (strain CL Brener)) (UniProt Q4DSP6).
T4 sequence (whole entry): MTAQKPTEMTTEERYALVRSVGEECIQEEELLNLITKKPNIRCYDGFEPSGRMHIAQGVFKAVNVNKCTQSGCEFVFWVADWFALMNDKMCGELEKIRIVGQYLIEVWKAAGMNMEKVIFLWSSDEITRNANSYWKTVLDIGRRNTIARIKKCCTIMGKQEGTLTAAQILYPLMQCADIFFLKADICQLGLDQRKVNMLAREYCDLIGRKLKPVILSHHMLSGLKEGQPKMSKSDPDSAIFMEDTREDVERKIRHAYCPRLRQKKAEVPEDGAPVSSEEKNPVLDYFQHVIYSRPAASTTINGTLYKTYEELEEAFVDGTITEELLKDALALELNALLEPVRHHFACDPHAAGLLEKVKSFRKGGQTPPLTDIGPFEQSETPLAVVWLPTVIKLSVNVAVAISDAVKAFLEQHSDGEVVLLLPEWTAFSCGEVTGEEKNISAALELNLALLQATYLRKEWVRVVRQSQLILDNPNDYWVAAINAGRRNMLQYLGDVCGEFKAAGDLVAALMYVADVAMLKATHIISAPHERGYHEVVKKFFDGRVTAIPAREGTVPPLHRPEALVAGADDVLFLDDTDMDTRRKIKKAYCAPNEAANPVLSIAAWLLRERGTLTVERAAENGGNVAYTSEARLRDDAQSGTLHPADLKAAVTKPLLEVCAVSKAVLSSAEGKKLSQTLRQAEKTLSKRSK
The experiment can be described thus: Trypanosoma cruzi tyrosyl tRNA synthetase (TcYRS) _High Tyrosine SOP. Also: in the data most compounds retested in dose-response had high values. As to conditions: 30 µM. Type of experiment: functional.

The target of experiment [8] is T4, Tyrosyl-tRNA synthetase, putative (Trypanosoma cruzi (strain CL Brener)). As to the kind of experiment: Trypanosoma cruzi tyrosyl tRNA synthetase (TcYRS) SOP. The experiment is classed as functional. Particulars: 30 µM.
Experiment [9] deals with Chromo domain-containing protein 1 (Saccharomyces cerevisiae (strain ATCC 204508 / S288c) (Baker's yeast)) (UniProt P32657). The experiment can be described thus: ScCHD-1 Enzyme Inhibition Assay. Also: in the data most compounds retested in dose-response had high values. The experiment is classed as functional. As to conditions: 30 µM.

For some of these results: Entries with a potency or affinity are not part of this list.

Protein translocase subunit SecA (Escherichia coli (strain K12)), sequence (P10408 whole entry): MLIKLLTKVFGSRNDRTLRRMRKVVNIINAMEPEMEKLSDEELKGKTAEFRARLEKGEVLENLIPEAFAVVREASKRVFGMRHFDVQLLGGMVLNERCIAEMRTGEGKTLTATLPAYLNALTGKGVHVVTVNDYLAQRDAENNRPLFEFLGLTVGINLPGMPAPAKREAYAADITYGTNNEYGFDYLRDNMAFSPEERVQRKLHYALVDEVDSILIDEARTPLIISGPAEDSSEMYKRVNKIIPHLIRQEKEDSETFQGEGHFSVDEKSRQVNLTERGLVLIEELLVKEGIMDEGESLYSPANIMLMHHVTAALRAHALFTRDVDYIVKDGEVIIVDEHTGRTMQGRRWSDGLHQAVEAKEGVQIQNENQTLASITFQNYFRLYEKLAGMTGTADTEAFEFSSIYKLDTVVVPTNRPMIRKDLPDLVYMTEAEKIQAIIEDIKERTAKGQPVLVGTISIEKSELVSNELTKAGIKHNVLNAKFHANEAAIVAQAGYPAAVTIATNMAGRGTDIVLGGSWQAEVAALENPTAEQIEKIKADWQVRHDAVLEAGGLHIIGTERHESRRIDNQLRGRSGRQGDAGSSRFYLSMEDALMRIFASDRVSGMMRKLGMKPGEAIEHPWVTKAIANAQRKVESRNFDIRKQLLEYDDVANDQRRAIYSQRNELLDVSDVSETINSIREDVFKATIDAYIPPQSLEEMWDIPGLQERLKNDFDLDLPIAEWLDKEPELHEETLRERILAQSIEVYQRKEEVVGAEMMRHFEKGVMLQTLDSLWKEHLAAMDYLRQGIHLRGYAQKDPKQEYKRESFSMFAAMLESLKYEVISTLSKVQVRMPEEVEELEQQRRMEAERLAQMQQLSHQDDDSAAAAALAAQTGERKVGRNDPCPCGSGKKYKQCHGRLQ
Sialic acid-binding Ig-like lectin 9 (Homo sapiens), sequence (Q9Y336 whole entry): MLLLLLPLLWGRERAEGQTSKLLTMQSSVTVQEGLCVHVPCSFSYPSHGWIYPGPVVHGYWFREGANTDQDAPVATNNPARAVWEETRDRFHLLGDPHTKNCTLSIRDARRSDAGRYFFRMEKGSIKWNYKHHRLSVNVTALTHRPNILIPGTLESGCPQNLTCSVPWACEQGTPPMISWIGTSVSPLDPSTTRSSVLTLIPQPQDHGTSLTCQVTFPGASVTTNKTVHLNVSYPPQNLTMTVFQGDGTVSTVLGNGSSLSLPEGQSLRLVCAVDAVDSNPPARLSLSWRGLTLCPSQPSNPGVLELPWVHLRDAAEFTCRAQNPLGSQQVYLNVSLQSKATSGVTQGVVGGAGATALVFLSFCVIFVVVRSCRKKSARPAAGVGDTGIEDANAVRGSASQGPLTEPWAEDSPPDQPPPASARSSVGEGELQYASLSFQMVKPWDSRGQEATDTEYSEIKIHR
Chromo domain-containing protein 1 (Saccharomyces cerevisiae (strain ATCC 204508 / S288c) (Baker's yeast)), sequence (P32657 whole entry, the tested form may be a part): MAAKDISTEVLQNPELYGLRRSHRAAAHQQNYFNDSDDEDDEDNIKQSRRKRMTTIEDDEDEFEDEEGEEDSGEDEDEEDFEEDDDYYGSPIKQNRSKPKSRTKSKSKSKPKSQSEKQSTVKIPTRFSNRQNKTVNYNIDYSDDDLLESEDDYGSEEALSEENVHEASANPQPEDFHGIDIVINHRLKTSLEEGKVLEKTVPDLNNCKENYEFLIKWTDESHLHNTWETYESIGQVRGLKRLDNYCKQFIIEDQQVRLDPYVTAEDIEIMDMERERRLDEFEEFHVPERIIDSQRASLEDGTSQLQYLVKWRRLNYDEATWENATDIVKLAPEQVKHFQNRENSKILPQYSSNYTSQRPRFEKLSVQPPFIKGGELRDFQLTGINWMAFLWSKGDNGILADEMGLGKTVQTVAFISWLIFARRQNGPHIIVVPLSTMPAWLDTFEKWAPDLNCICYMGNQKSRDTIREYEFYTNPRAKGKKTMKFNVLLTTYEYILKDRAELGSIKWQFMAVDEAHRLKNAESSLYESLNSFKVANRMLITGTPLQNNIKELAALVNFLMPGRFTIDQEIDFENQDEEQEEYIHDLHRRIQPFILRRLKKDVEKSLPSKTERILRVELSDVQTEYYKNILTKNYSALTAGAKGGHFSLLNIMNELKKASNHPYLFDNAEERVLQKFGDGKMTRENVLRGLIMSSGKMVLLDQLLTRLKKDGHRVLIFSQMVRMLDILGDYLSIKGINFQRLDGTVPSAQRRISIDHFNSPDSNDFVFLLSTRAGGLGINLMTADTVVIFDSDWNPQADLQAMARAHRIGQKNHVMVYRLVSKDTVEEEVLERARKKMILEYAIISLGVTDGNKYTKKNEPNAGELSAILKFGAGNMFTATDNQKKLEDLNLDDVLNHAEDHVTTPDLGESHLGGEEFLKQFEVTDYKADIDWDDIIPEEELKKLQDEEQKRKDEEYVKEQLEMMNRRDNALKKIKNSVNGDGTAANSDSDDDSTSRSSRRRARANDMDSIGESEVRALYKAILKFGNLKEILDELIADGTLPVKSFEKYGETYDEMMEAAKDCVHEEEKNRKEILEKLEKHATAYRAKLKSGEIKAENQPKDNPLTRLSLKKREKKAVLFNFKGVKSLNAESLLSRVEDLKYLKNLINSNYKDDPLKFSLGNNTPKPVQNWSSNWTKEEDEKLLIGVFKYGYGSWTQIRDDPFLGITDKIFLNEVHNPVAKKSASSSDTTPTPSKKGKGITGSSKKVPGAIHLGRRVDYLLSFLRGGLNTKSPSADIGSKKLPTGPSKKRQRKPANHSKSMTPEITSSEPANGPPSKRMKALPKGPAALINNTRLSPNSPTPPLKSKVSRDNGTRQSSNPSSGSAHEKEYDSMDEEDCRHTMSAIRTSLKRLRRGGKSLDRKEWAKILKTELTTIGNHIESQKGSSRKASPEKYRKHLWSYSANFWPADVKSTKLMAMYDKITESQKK

As for `NCC1CN(c2nc(-c3ccccc3)nc3c2CCNCC3)CCO1` (stereo not drawn), the Percent Effect in [1] was -3.14%; in [2], 2.74%; in experiment [3], -7.79%; in [4], 3.51%; in the experiment with Trypanosoma cruzi, 9.32%; in [5], 0.798%. Further, the Percent Effect was -1.11% in experiment [6]; 4.88% in the experiment filed under Homo sapiens; 24% in experiment [7]; 28.4% in [8]; 0.577% in experiment [9].

Consider `Cc1nn(C)c(C)c1CCC(=O)N1CCCC1Cn1cccn1` (stereo not drawn), for which the Percent Effect in experiment [1] was -4.71%; in experiment [2], -2.7%; in experiment [3], 5.43%; in [4], -1.49%; in the experiment on Trypanosoma cruzi, -3.52%; in experiment [5], 2.08%. Further, the Percent Effect was 3.63% in experiment [6]; -0.691% in the experiment listed under Homo sapiens; 1.98% in [7]; 11% in experiment [8]; 1.96% in experiment [9].

As to `CN(CC(=O)N1CCCC1Cn1cccn1)C1CC1` (stereo not drawn), the Percent Effect is -4.84% in [1]; 10.1% in [2]; -1.88% in [3]; 13.2% in experiment [4]; 1.04% in the experiment with Trypanosoma cruzi; 0% in experiment [5]. The Percent Effect in experiment [6] was -0.0819%; in the experiment listed under Homo sapiens it was 3.19%; in experiment [7] it was 1.48%; in experiment [8], 8.86%; in experiment [9], -3.87%.

Consider `CC(Cn1ccnc1)NC(=O)NCCc1ccccn1` (stereo not drawn), for which the Percent Effect is -1.01% in experiment [1]; 21.1% in experiment [2]; -0.947% in experiment [3]; -4.27% in [4]; 1.69% in the experiment on Trypanosoma cruzi; -2.3% in experiment [5]. For the same compound, the Percent Effect was 21.2% in [6]; 6.74% in the experiment listed under Homo sapiens; 5.39% in experiment [7]; 21.9% in experiment [8]; -8.97% in experiment [9].

As for `OC(COCc1cccs1)CN1CCC(c2ccn[nH]2)CC1` (stereo not drawn), the Percent Effect in experiment [1] is 0.446%; in experiment [2] it was 15.2%; in experiment [3] it was -3.7%; in experiment [4], -4.14%; with Trypanosoma cruzi, -8.03%; in experiment [5] it was 3.42%. Besides, the Percent Effect in experiment [6] was 8.6%; in the experiment listed under Homo sapiens it was 16.3%; in [7], -2.46%; in experiment [8], 8.86%; in [9], -3.55%.

Regarding `CC(NCc1cccnc1)c1ccc(OCC(=O)NC2CC2)cc1` (stereo not drawn), the Percent Effect in [1] was -4.57%; in [2], 1.27%; in experiment [3], 10.2%; in experiment [4], 0.488%; with Trypanosoma cruzi, -2.15%; in [5], -0.215%. The Percent Effect was 12.2% in [6]; -0.549% in the experiment filed under Homo sapiens; -2.08% in [7]; -2.53% in experiment [8]; 4.29% in experiment [9].

With `Cc1nn(C)c(Cl)c1C1CCCN1C(=O)c1ccc2c(c1)OCO2` (stereo not drawn), the Percent Effect was -1.18% in experiment [1]; -2.7% in [2]; -7.03% in experiment [3]; -0.722% in [4]; -5.38% in the experiment with Trypanosoma cruzi; -2% in experiment [5]. Further, the Percent Effect was -0.901% in [6]; 13.8% in the experiment listed under Homo sapiens; 0.493% in experiment [7]; -6.17% in experiment [8]; 0.203% in experiment [9].

`Cc1ccc(NC2CCN(C(=O)c3ccsc3)CC2)nn1`: the Percent Effect was -9.11% in experiment [1]; 10.4% in [2]; -1.87% in experiment [3]; 1.46% in [4]; -6.37% in the experiment with Trypanosoma cruzi; -1.07% in [5]. Also, the Percent Effect was 5.57% in experiment [6]; 30% in the experiment listed under Homo sapiens; 6.8% in experiment [7]; 9.76% in [8]; -2% in experiment [9].
